Experimental data: PubChem BioAssay (NCATS)
Records with an inconclusive call do not appear. The source made the active and inactive calls. Unless noted, calls follow the shape of the dose curve; as a rule, active = well fitted curve in the direction sought with a large enough effect; inconclusive = small, poorly fitted or top-dose-only effect, or another doubt; inactive = no such curve, though single readings can be large; an effect the other way counts as inactive or inconclusive.

Experiments:
[1] = qHTS to identify inhibitors of the type 1 interferon - major histocompatibility complex class I in skeletal muscle: primary screen against the NCATS LOPAC collection (AID 1347405)
Summary of the method: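 Cells: C25cl48 human myoblasts, HiBiT-tagged HLA-B*08:01, stimulated with IFN-beta 4.0 ng/ml. Compounds are titrated 1:4.3 over 7 points from 46 uM final and incubated 24 hrs; endogenous MHC class I is quantified by HiBiT lytic luminescence.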

[2] = qHTS for inhibitors of adenylyl cyclases using a fission yeast platform: a pilot screen against the NCATS LOPAC library (AID 1347410)
Summary of the method: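 Growth medium went into the plates first, then compounds were pinned (final up to 57 µM), then CHP2027 yeast were added. Plates were incubated overnight (18 h) at 30C in the dark, and GFP was measured by laser scanning cytometry.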

[3] = Validation qHTS assay for inhibitors of Activation Induced Cytidine Deaminase (AID): UDG Counterscreen signal (AID 1347427)
Summary of the method: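 Counterscreen read of UDG activity (2 U/mL, 4/3x) in the FRET deamination format with AID (1 uM, 4/3x), DJC20/DJC23 substrates (250 nM, 4x), 4 h at room temperature. NaOH stop, fluorescence at 560 ex/665 em.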

[4] = qHTS to identify inhibitors of the type 1 interferon - major histocompatibility complex class I in skeletal muscle: primary screen against the NCATS Mechanism Interrogation Plate v5.0 (MIPE) Libary (AID 1347411)
Summary of the method: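 Cells were genome-edited human myoblasts carrying a HiBit tag on endogenous HLA-B. They were treated with IFN-beta (4.0 ng/ml) and titrated compounds (top 46 uM) for 24 hrs before lytic HiBiT detection.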

[5] = qHTS assay for small molecule disruptors of mitochondrial membrane potential screened against the NCATS CANVASS Library (AID 1347389)
Summary of the method: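 Compounds tested in 11-point qHTS series on HepG2 cells for 1 hr; membrane-potential dye added for 30 min at 37C. Lower red-to-green ratio indicates loss of potential.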

[6] = Secretion counterscreen for inhibitors of the SERCaMP assay screened against the NCATS CANVASS Library (AID 1347390)
Summary of the method: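 Counterscreen identifying compounds that disrupt secretion, using SH-SY5Y cells with a constitutively secreted Gaussia luciferase reporter. A 20 h compound exposure (top 77 uM) precedes luminescent detection with coelenterazine.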

[7] = qHTS for activators of Nrf2/ARE signaling pathway screened against the NCATS CANVASS Library (AID 1347391)
Summary of the method: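 Cells carrying an ARE-driven beta-lactamase reporter (HepG2 background) are dosed for 16 h, then stained with CCF4. Cell viability in the same wells is measured by CellTiter-Glo luminescence.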

[8] = qHTS for activators of dead-cell proteases activity screened against the NCATS CANVASS Library (AID 1347392)
Summary of the method: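 HepG2 cells (2000/well) attached 18 h at 37C, then exposed 5 h to compounds (11-point qHTS). Dead-cell protease activity read as luminescence from cell-impermeant AAF-aminoluciferin substrate after 15 min at room temperature.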

[9] = Vero-766 cells viability qHTS against the NCATS CANVASS Library: Counterscreen for Zika virus inhibition assay (AID 1347394)
Summary of the method: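 This cytotoxicity counterscreen uses African green monkey Vero 766 cells in the absence of Zika virus. Compounds are incubated with cells for 72 h, and ATP-based luminescence reports viability.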

[10] = qHTS for inhibitors of Wild type Zika virus screened against the NCATS CANVASS Library (AID 1347396)
Summary of the method: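 Using ATP-based luminescence (CellTiter Glo), this screen scores rescue of Vero 766 cells from wild-type Zika killing at 72 h post-infection. Compounds are tested in a concentration series.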

[11] = Redox Reaction Profiling qHTS: Assay Interference Panel against the NCATS CANVASS Library (AID 1347401)
Summary of the method: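 Resazurin (5 uM) conversion to resorufin measured with 200 uM DTT in 50 mM HEPES pH 7.3, 50 mM NaCl. Compounds tested in 11-point qHTS series. Fluorescence (ex 525/em 598 nm) read before and after 15 min dark incubation.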

[12] = qHTS for inhibitors of Rabies Virus screened against the NCATS CANVASS Library (AID 1347402; calls by dose curve)
[13] = target: Single-stranded DNA cytosine deaminase (Homo sapiens) (UniProt Q9GZX7); assay: Validation qHTS assay for inhibitors of Activation Induced Cytidine Deaminase (AID): AID signal (AID 1347429)
Summary of the method: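 In this coupled qHTS, AID deaminates a FRET-labelled ssDNA substrate in the presence of UDG over 4 hr at room temperature. Compounds span up to 114 uM final.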

[14] = qHTS for inhibitors of ER calcium dysfunction: SERCaMP assay screened against the NCATS CANVASS Library (AID 1347393); details: SH-SY5Y GLuc-SERCaMP (Gaussia luciferase released on ER calcium loss) secretion, thapsigargin, luminescence
Summary of the method: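 qHTS in SH-SY5Y reporter cells: 16 h compound pretreatment, 4 h thapsigargin, then secreted Gaussia luciferase measured by luminescence.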

[15] = Viability qHTS for inhibitors of the SERCaMP assay screened against the NCATS CANVASS Library (AID 1347400)
Summary of the method: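 Cytotoxicity counter-screen: ATP content (CellTiter-Glo luminescence) of SH-SY5Y-GLuc SERCaMP MJH297 cells after 48 h at 37C with compounds in an 11-point qHTS series.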

[16] = Primary qHTS for Huh7 cytotoxicity: counterscreen for inhibitors of MERS-S pseudotyped particle cell entry (AID 1479147; calls by dose curve); details: outcome: at 57.1 µM (top of the series) unless noted

Measured: Potency

Sequence of Single-stranded DNA cytosine deaminase (Homo sapiens) (Q9GZX7 whole entry, looked up): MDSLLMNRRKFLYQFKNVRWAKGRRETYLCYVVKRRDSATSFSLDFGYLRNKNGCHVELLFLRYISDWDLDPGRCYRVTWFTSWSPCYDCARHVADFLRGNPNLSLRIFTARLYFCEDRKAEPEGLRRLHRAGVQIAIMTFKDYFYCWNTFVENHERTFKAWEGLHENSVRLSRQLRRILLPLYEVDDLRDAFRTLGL

CNc1ccc2oc(C[C@H]3O[C@@]4(CC[C@H]3C)O[C@H]([C@H](C)C(=O)c3ccc[nH]3)[C@H](C)C[C@H]4C)nc2c1C(=O)O
inactive: [2] | [3]
active: [1] 3.98 µM

CC(=O)c1c(O)c(C)c(O)c(Cc2c(O)c3c(c(C(=O)/C=C/c4ccccc4)c2O)OC(C)(C)C=C3)c1O
inactive: [1] | [2] | [4] | [3]

CCCN1CCC[C@@H](c2cccc(O)c2)C1
inactive: [1] | [2] | [3]

CN(N=O)c1ccc(O)c(O)c1
inactive: [1] | [2]

O=c1ccc2[nH]cc(C3=CCNCC3)c2[nH]1
inactive: [1] | [2]

C[C@@H]1O[C@@H](O[C@H]2C[C@@H](O)[C@]3(CO)[C@@H]4C(CC[C@]3(O)C2)[C@@]2(O)CC[C@H]([C@@H]3COC(=O)C3)[C@@]2(C)C[C@H]4O)[C@H](O)[C@H](O)[C@H]1O (stereo not given in full)
inactive: [2] | [3]
active: [1] 1.12 µM

CCCn1c(=O)c2[nH]c(C3CCCC3)nc2n(CCCOC(=O)c2ccc(S(=O)(=O)F)cc2)c1=O
inactive: [1] | [2] | [3]

Nc1cc2c(ncn2CCOCP(=O)(O)O)c(=O)[nH]1
inactive: [1] | [2]

NC(Cc1cc(O)c(O)cc1O)C(=O)O (stereo not given)
inactive: [1] | [2] | [3]

NC(N)=NOCC[C@H](N)C(=O)O
inactive: [1] | [2] | [3]

Cc1o[nH]c(=O)c1CC(N)C(=O)O (stereo not given)
inactive: [1] | [2] | [3]

CN1CCC(c2c[nH]c3ccc(O)cc23)CC1
inactive: [1] | [2] | [3]

[Cl-].[Cl][Pt].[NH2-].[NH2-].c1ccncc1
inactive: [1] | [2]

COc1ccc2[nH]cc(CCN)c2c1
not listed: [4] | [14] | [15] | [16]
inactive: all other assays above

C[N+](C)(C)CC#CCN1CCCC1=O
inactive: [1] | [2] | [3]

COC(=O)N1CCN(C(=O)Cc2ccc(Cl)c(Cl)c2)C(CN2CCCC2)C1 (stereo not given)
inactive: [1] | [2] | [3]

O=S1(=O)N(CCN2CC=C(c3c[nH]c4cc(F)ccc34)CC2)c2cccc3c2N1CCC3
inactive: [1] | [2] | [3]

COc1ccc2c(c1)C13CCCCC1C(C2)N(C)CC3 (stereo not given)
inactive: [1] | [2] | [3]

CC(C)(C)OC(=O)NC1[C@H]2CNC[C@@H]12 (stereo not given in full)
inactive: [1] | [2]

O=C1C[C@@H]2OCC=C3CN4CC[C@]56c7ccccc7N1[C@H]5[C@H]2[C@H]3C[C@H]46
active: [14] 59.6 µM
not listed: [1] | [2] | [3] | [4] | [11] | [13]
inactive: all other assays above

C[N+]1(C)CCOC(O)(c2ccc(-c3ccc(C4(O)C[N+](C)(C)CCO4)cc3)cc2)C1 (stereo not given)
inactive: [1] | [2] | [3]
